Records with an inconclusive call do not appear. Active and inactive are the calls of the source. Unless noted, the call rests on the fitted dose curve; in most records, active means well fitted curve in either direction with a large enough effect (not every such curve was filed as active); inconclusive means small, poorly fitted or top-dose-only effect, or another doubt; inactive means flat fitted curve, though single readings scatter.
How the values were obtained:
[1] = molecular target: Lysosomal acid glucosylceramidase (Homo sapiens) (UniProt P04062); test: Glucocerebrosidase-p2 (AID 348; in the data active means potency below about 10 µM; further: potency means the concentration at half of the fitted maximal effect); conditions: purified GBA, blue fluorogenic substrate, 40 min
In short: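 Normal human glucocerebrosidase (0.2 nM) with blue fluorogenic substrate (80 uM final) in citrate/phosphate pH 5.9 with 10mM sodium taurocholate, 0.01% tween-20; 40 min RT, NaOH/glycine stop; fluorescence Ex 365/Em 440; AC50 from a titration from 0.6 nM upwards.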

[2] = AP1 Signaling Pathway (AID 357); conditions: ME-180 AP-1-bla reporter, EGF-induced, beta-lactamase ratio, 5 h; at 7.69 µM (top of the series) unless noted; further: on the % scale 0 is the no-effect control and ±100 the full control effect
In short: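 ME-180 cells with beta-lactamase reporter under AP-1 response element, stimulated with EC50 EGF; compounds tested in titration series, 5 h at 37 °C. CCF4 substrate added 2.5 h at room temperature; 460/530 nm emission ratio gave %activity and AC50.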

[3] = molecular target: Cytochrome P450 1A2 (Homo sapiens) (UniProt P05177); test: p450-cyp1a2 (AID 410; calls by dose curve; further: potency means the concentration at half of the fitted maximal effect;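 on activity change, negative = inhibition: -100% = full effect of reference inhibitor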); conditions: recombinant CYP1A2, luciferin-ME demethylation, luminescence; series mostly up to 11.4 µM
In short: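 Read-out is luminescence from luciferin produced by CYP1A2 demethylation of Luciferin-ME (100uM, at Km). Detection reagent stopped the 60 min NADPH-dependent reaction; signals were normalized to 57 uM furafylline.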

[4] = NFAT Signaling Pathway (AID 444); conditions: Jurkat NFAT-bla M1, carbachol, beta-lactamase ratio, 5 h; at 7.69 µM (top of the series) unless noted;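 further: carbachol stimulus at about its EC50 of 1 µM final; on the % scale 0 is the no-effect control and ±100 the full control effect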
In short: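 Jurkat cells carrying an NFAT-driven β-lactamase reporter and co-transfected muscarinic M1 receptor were treated with compound plus carbachol (1 uM final, an EC50 level) for 5 h at 37 °C. CCF4 loading followed for 1 h at RT; 460/530 nm ratio gave %activity.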

[5] = Stat Signaling Pathway (AID 446); conditions: ME-180 SIE beta-lactamase reporter, IL-6 stimulated, 5 h; at 7.69 µM (top of the series) unless noted;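 further: ME-180 cervical cancer cells given 40 pM IL-6 alongside compound; SIE-controlled beta-lactamase reporter measured as 460/530 nm FRET emission ratio; on the % scale 0 is the no-effect control and ±100 the full control effect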
In short: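 Emission at 460 and 530 nm (excitation 405 nm) reports SIE-controlled beta-lactamase in ME-180 cells. Cells received compound with 40 pM IL-6 for 5 hrs at 37 C; data scaled between 300 pM IL-6 and 125 nM JAK-inhibitor controls.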

[6] = molecular target: Glucocorticoid receptor (Homo sapiens) (UniProt P04150); test: GR-GFP Redistribution (AID 450;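 active means compounds whose dose series gives a full or clear partial fitted curve of increased nuclear translocation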; further: potency means the concentration at half of the fitted maximal effect); conditions: U2OS GR-GFP nuclear translocation, laser cytometry, 2 h
[7] = molecular target: Mitogen-activated protein kinase 10 (Mus musculus) (UniProt Q61831); test: JNK3 AlphaScreen Assay (AID 530); conditions: JNK3 lysate, c-Jun phosphorylation; series mostly up to 11.4 µM;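 further: kinase came from lysate of stimulated human HepG2 cells; signal reports phosphorylation of biotinylated GST-cJun 1-79 at Ser73 with 10 µM ATP; on the % scale 0 is the no-effect control and ±100 the full control effect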
In short: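 Biotinylated GST-cJun(1-79) served as substrate for JNK3 in HepG2 lysates stimulated with IL-1beta and TNF-alpha. ATP was 10 uM final, pH 7.6. Ser73 phosphorylation was quantified by AlphaScreen (680 nm excitation).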

[8] = molecular target: 3',5'-cyclic-AMP phosphodiesterase 4B (Homo sapiens) (UniProt Q07343); test: qHTS Assay for Inhibitors of PDE-IV (AID 607; active means well fitted activation curve with a large enough effect in the main read-out, with a control signal flat, not every such curve was filed as active; further: % of control where 0% means no effect); conditions: HEK293 ACTOne CNG channel cells, membrane potential fluorescence; series mostly up to 22.9 µM
In short: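 The readout is membrane depolarisation from a cAMP-sensing CNG channel, detected with a potential dye at ex 535/em 590. Cells were HEK293-derived (endogenous PDE-IV) at 1000 cells/well, titrated up to 22.9 uM final.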

[9] = molecular target: Cytochrome P450 3A4 (Homo sapiens) (UniProt P08684); test: qHTS Assay for Activators of Cytochrome P450 3A4 (AID 885; active means well fitted curve in the direction sought with a large enough effect; an effect the other way counts as inactive or inconclusive; further: nearly all actives have a fitted effect of over 65% in size); conditions: recombinant CYP3A4, Luciferin-PPXE luminescence, 60 min; series mostly up to 11.4 µM
In short: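 Activators are scored by enhanced luminescence from CYP3A4 conversion of luciferin-PPXE (25uM, equal to KM) to luciferin, after 60 min at RT with an NADPH-regenerating system.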

[10] = qHTS Assay for Identification of Small Molecule Agonists for Hypoxia Response Element Signaling Pathway (AID 914; active means well fitted activation curve with a large enough effect in the signal ratio, with a control signal flat, not every such curve was filed as active; the % refers to the signal ratio; further: % of control where 0% means no effect); conditions: ME-180 (cervical carcinoma) HRE-bla reporter, beta-lactamase ratio, CoCl2, 17 h; activation: stronger effect = higher value
In short: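 qHTS titration; ME-180 HRE-bla cells; EC50 CoCl2 co-treatment, 17 h at 37 degrees Celsius; CCF4 dye, ex 405nm, em 460nm and 530nm; %Activity from ratio; AC50.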

[11] = molecular target: Cytochrome P450 2C19 (Homo sapiens) (UniProt P33261); test: qHTS Assay for Inhibitors and Substrates of Cytochrome P450 2C19 (AID 899; active means well fitted curve in the direction sought with a large enough effect; an effect the other way counts as inactive or inconclusive; further: nearly all actives have a fitted effect of over 60% in size; further: potency means the concentration at half of the fitted maximal effect); conditions: recombinant CYP2C19, luciferin-H EGE luminescence; series mostly up to 11.4 µM
In short: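 In 50mM KPO4, the reaction held 5nM enzyme and KM-level (10uM) Luciferin-H EGE; it ran 60 min at 37C after NADPH regeneration and a 10 min compound preincubation. Luminescence values were scaled to 57uM ketoconazole as complete inhibition.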

[12] = molecular target: Glucocorticoid receptor (Homo sapiens) (UniProt P04150); test: GR-EFC Redistribution (AID 451; calls by dose curve; further: potency means the concentration at half of the fitted maximal effect); conditions: CHO-K1 GR-EFC translocation, beta-gal luminescence, 2 h
In short: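 CHO-K1 cells stably expressing nuclear-localized β-gal enzyme acceptor and GR fused C-terminally to the enzyme donor fragment; ligand-driven nuclear translocation restores β-gal by complementation. Compounds titrated up to 46 uM final, 2 h at 37 °C; luminescence read.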

[13] = molecular target: Cytochrome P450 2C9 (Homo sapiens) (UniProt P11712); test: qHTS Assay for Inhibitors and Substrates of Cytochrome P450 2C9 (AID 883; active means well fitted curve in the direction sought with a large enough effect; an effect the other way counts as inactive or inconclusive; further: potency means the concentration at half of the fitted maximal effect; nearly all actives have a fitted effect of over 60% in size); conditions: recombinant CYP2C9, luciferin-H luminescence, 60 min; series mostly up to 11.4 µM
In short: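 CYP2C9 deoxyluciferin hydroxylation, 37C, 60 min with NADPH regeneration; 10nM enzyme, 100uM Luciferin-H (KM). Glo detection reagent stopped reaction; luminescence normalized to sulphaphenazole (57uM) full inhibition.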

[14] = molecular target: Cytochrome P450 2D6 (Homo sapiens) (UniProt P10635); test: qHTS Assay for Inhibitors and Substrates of Cytochrome P450 2D6 (AID 891; active means well fitted curve in the direction sought with a large enough effect; an effect the other way counts as inactive or inconclusive; further: potency means the concentration at half of the fitted maximal effect; nearly all actives have a fitted effect of over 60% in size); conditions: recombinant CYP2D6, luciferin-ME EGE luminescence; series mostly up to 11.4 µM
In short: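 Luminescent read-out of luciferin formed by 5 nM human CYP2D6 demethylating 30 uM Luciferin-ME EGE (Km level) over 60 min at room temperature after NADPH regeneration addition. Data normalized to full inhibition by 1.43 uM quinidine.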

3',5'-cyclic-AMP phosphodiesterase 4B (Homo sapiens), sequence (Q07343 whole entry, looked up): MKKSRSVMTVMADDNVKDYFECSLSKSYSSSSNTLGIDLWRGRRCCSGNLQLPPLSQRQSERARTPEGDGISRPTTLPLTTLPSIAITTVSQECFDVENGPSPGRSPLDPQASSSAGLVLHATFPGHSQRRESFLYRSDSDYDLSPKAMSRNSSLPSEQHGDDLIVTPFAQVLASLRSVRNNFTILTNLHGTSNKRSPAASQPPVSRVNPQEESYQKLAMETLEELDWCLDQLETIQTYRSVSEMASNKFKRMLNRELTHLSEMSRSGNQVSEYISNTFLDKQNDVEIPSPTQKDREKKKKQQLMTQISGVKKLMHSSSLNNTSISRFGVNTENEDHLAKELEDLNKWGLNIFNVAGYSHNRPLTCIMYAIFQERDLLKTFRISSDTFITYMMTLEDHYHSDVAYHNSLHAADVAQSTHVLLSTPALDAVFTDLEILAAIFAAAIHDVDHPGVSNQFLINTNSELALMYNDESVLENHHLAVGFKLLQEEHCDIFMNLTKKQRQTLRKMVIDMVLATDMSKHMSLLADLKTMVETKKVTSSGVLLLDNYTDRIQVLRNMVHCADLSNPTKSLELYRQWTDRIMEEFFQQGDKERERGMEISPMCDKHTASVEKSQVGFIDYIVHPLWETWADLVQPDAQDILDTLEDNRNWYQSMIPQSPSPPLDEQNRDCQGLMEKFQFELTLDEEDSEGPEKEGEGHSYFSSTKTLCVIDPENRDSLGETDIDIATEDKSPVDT
Cytochrome P450 1A2 (Homo sapiens), sequence (P05177 whole entry, looked up): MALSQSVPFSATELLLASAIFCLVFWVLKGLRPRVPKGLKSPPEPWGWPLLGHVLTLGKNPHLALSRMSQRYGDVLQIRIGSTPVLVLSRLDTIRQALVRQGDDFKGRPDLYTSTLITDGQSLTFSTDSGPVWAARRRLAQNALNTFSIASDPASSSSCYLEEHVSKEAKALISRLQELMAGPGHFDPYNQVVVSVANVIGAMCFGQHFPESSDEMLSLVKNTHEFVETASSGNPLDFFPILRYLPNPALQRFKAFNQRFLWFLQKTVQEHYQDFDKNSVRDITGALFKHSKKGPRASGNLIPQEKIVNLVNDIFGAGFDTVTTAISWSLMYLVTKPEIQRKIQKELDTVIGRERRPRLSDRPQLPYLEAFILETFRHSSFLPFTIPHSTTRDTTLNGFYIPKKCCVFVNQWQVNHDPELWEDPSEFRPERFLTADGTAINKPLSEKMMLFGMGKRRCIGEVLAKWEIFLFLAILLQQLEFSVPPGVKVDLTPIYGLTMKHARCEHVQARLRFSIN
Glucocorticoid receptor (Homo sapiens), sequence (P04150 whole entry, looked up, the tested form may be a part): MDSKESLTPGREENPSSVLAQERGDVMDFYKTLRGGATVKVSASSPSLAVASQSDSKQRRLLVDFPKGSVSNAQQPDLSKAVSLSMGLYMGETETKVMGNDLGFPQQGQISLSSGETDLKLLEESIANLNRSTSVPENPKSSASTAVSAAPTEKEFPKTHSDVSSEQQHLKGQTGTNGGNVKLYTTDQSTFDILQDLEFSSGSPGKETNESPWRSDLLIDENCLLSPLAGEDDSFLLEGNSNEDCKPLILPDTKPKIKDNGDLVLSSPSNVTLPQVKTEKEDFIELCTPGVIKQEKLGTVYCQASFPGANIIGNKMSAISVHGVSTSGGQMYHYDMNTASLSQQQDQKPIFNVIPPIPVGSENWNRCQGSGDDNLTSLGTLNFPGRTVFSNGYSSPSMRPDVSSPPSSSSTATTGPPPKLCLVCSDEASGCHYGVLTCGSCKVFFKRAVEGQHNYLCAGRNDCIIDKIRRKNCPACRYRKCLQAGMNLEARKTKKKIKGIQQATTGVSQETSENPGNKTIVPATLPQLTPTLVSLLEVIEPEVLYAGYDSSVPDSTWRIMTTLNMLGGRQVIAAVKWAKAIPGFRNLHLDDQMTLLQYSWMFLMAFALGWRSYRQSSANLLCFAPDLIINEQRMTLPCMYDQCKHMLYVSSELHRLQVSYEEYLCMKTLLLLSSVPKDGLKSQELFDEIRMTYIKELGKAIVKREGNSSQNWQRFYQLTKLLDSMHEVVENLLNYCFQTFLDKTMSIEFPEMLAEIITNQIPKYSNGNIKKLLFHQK
Cytochrome P450 3A4 (Homo sapiens), sequence (P08684 whole entry, looked up): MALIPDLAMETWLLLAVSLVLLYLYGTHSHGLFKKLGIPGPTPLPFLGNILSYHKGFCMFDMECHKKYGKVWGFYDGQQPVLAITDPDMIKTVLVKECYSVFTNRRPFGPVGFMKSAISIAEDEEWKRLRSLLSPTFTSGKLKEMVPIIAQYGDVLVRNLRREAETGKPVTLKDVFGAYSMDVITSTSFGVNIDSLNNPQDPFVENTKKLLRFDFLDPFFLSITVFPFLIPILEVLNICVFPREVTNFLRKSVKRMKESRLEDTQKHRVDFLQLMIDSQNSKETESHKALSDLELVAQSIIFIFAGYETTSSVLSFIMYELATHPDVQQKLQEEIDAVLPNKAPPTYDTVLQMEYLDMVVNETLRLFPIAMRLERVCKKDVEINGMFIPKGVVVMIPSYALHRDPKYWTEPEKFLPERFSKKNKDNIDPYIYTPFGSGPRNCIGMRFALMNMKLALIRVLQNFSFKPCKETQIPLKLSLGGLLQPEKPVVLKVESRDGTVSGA
Cytochrome P450 2C19 (Homo sapiens), sequence (P33261 whole entry, looked up): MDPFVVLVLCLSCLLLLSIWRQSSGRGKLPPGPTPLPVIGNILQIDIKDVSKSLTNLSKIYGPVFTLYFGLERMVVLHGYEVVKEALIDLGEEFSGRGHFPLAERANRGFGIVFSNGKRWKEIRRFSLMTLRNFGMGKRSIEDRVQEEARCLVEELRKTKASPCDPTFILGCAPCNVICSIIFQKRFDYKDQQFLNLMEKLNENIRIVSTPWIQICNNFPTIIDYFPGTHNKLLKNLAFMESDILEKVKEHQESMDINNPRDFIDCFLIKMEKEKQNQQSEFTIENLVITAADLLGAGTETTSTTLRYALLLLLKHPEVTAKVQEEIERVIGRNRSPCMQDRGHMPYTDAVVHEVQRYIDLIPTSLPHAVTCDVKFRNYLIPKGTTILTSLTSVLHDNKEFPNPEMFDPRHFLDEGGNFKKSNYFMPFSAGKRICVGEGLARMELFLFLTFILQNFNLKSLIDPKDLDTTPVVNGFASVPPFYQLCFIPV
Lysosomal acid glucosylceramidase (Homo sapiens), sequence (P04062 whole entry, looked up): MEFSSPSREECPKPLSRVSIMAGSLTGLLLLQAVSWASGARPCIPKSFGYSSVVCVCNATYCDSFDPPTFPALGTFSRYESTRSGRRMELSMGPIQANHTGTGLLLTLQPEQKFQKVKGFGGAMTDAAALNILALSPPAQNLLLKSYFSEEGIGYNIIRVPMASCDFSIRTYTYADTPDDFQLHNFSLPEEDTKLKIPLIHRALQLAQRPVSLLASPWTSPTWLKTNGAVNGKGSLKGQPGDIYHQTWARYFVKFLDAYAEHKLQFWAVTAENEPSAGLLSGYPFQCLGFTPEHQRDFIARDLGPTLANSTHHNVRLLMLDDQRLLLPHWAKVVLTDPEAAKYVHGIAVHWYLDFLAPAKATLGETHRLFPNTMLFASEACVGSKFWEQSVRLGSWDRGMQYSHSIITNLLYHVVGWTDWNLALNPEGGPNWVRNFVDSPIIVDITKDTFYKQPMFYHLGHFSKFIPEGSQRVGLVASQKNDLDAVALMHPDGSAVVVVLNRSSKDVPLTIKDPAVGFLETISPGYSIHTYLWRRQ
Cytochrome P450 2D6 (Homo sapiens), sequence (P10635 whole entry, looked up): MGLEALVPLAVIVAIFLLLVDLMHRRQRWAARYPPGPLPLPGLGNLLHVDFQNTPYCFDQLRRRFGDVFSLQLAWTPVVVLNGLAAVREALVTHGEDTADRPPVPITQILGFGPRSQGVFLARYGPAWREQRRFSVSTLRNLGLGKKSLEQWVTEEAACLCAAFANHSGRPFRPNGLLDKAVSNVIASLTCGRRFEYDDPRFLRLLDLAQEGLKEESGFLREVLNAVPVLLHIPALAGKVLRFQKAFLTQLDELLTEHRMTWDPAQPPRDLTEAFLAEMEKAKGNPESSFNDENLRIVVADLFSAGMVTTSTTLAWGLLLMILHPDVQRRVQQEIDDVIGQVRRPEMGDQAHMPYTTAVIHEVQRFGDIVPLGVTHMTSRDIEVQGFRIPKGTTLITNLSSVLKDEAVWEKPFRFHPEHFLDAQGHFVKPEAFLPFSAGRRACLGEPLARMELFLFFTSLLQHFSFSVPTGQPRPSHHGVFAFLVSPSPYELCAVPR
Cytochrome P450 2C9 (Homo sapiens), sequence (P11712 whole entry, looked up): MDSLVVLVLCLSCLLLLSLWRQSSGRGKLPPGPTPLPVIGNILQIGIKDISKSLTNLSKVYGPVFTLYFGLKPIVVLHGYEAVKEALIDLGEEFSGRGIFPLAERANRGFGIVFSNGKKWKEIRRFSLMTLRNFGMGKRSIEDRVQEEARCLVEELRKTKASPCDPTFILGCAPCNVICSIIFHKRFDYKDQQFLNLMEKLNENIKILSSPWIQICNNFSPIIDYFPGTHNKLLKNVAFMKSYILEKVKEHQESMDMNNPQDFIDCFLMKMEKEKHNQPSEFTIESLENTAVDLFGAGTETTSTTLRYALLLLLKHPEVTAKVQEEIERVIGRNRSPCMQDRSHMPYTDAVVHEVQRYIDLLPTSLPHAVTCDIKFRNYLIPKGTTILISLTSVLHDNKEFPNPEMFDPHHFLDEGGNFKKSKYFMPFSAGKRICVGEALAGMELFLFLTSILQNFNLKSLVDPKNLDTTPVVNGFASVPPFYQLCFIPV

O=C(Nc1ccc(Nc2ccc3c(c2)C(=O)c2ccccc2C3=O)c2c1C(=O)c1ccccc1C2=O)c1ccccc1
inactive: Potency [1] > 11.4 µM | activity change, negative = inhibition [2] -0.845% | activity change, negative = inhibition [4] 18.6% | activity, negative = inhibition [5] 13% | Potency [6] > 46 µM | Potency [7] | Potency [8]
active: Potency [3] 1.58 µM

Nc1ccc(S(=O)(=O)c2ccc(NC(=O)c3cccnc3)cc2)cc1
inactive: Potency [1] > 11.4 µM | activity change, negative = inhibition [2] -0.755% | activity change, negative = inhibition [3] -21.1% [at 2.29 µM] | activity change, negative = inhibition [4] 12.7% | activity, negative = inhibition [5] 8.7% | Potency [6] > 46 µM | Potency [7] | Potency [8] | Potency [9]

O=C(O)[C@@H](O)Cc1ccccn1
inactive: Potency [1] > 11.4 µM | activity change, negative = inhibition [2] 4.97% | Potency [3] | activity change, negative = inhibition [4] 2.96% | activity, negative = inhibition [5] 4.36% | Potency [6] > 46 µM | Potency [7] | Potency [8] | activation [10] 0.65%

CSc1nnnc2ccccc12
inactive: Potency [1] > 11.4 µM | activity change, negative = inhibition [2] -4.35% | activity change, negative = inhibition [4] 3.54% | activity, negative = inhibition [5] 0.181% | Potency [6] > 46 µM | Potency [7] | Potency [8] | Potency [11]
active: Potency [3] 3.16 µM

Nc1ncnc2c1nc(-c1ccccc1)n2[C@H]1O[C@@H](CO)[C@@H](O)[C@H]1O
inactive: Potency [1] > 11.4 µM | activity change, negative = inhibition [2] -9.23% | activity change, negative = inhibition [3] -16.8% [at 2.29 µM] | activity change, negative = inhibition [4] 6.55% | activity, negative = inhibition [5] 1.65% | Potency [6] > 46 µM | Potency [7] | Potency [8]

O=C1O[C@@H]([C@H](O)[C@H](O)[C@H](O)CO)[C@@H](O)[C@@H]1O
inactive: Potency [1] > 11.4 µM | activity change, negative = inhibition [2] 21.3% | Potency [3] | activity change, negative = inhibition [4] 6.28% | activity, negative = inhibition [5] -13.5% | Potency [6] > 46 µM | Potency [7] | Potency [8] | Potency [11]

NS(=O)(=O)c1cc(C(=O)O)c(O)c2ccccc12
inactive: Potency [1] > 11.4 µM | activity change, negative = inhibition [2] 15.8% | Potency [3] | activity change, negative = inhibition [4] 12.4% | activity, negative = inhibition [5] 10.7% | Potency [6] > 46 µM | Potency [7] | Potency [8]

O=C(O)c1nc(-c2ccccc2)[nH]c1C(=O)O
inactive: Potency [1] > 11.4 µM | activity change, negative = inhibition [2] -6.16% | activity change, negative = inhibition [4] -19.8% | activity, negative = inhibition [5] -26.6% | Potency [6] > 46 µM | Potency [7] | Potency [8]
active: Potency [3] 1 µM | Potency [11] 3.16 µM

NC(N)=N/N=C(\c1ccc(Cl)cc1)C1CC1
inactive: Potency [1] > 11.4 µM | activity change, negative = inhibition [2] 8.61% | activity change, negative = inhibition [4] -17.9% | activity, negative = inhibition [5] -1.61% | Potency [6] > 46 µM | Potency [7] | Potency [8]
active: Potency [3] 0.794 µM

COc1ccc(-c2nc(N)c3ncn([C@H]4O[C@@H](CO)[C@@H](O)[C@@H]4O)c3n2)cc1
inactive: Potency [1] > 11.4 µM | activity change, negative = inhibition [2] -12.4% | activity change, negative = inhibition [3] -13% [at 2.29 µM] | activity change, negative = inhibition [4] 0.656% | activity, negative = inhibition [5] 3.98% | Potency [12] > 9.22 µM | Potency [7] | Potency [8]

O=c1c(CCc2ccccc2)nc2cnc(Oc3cccc(Cl)c3)nc2n1C[C@H]1CCCO1
active: Potency [3] 3.98 µM | Potency [13] 6.31 µM
inactive: Potency [1] > 11.4 µM | activity change, negative = inhibition [2] -27.5% | activity change, negative = inhibition [4] -15.5% | activity, negative = inhibition [5] -17.7% | Potency [6] > 9.22 µM | Potency [12] > 46 µM | Potency [9]

COc1cc(C2SCCCCCCCCCCSC(c3ccc(O)c(OC)c3)SCCCCCCCCCCS2)ccc1O (stereo not given)
inactive: Potency [1] > 11.4 µM | activity change, negative = inhibition [2] -0.286% | activity change, negative = inhibition [3] -6.9% [at 2.29 µM] | activity change, negative = inhibition [4] 19.7% | activity, negative = inhibition [5] 9.48% | Potency [6] > 46 µM | Potency [7] | Potency [8]

CC(C)(C)c1cc2c(O)c(c1)Cc1cc(C(C)(C)C)cc(c1O)Cc1cc(C(C)(C)C)cc(c1O)Cc1cc(C(C)(C)C)cc(c1O)Cc1cc(C(C)(C)C)cc(c1O)Cc1cc(C(C)(C)C)cc(c1O)Cc1cc(C(C)(C)C)cc(c1O)Cc1cc(C(C)(C)C)cc(c1O)C2
inactive: Potency [1] > 11.4 µM | activity change, negative = inhibition [2] 6.61% | Potency [3] | activity change, negative = inhibition [4] -14.8% | activity, negative = inhibition [5] -5.63% | Potency [12] > 9.22 µM | Potency [7] | Potency [8]

Cc1ccc(C(N)=Nc2ccccc2)cc1
active: Potency [14] 3.16 µM
inactive: Potency [1] > 11.4 µM | activity change, negative = inhibition [2] 18.3% | Potency [3] | activity change, negative = inhibition [4] -2.23% | activity, negative = inhibition [5] -4.47% | Potency [6] > 46 µM | Potency [12] > 9.22 µM | Potency [8]

Nc1nc(-c2cccs2)cs1
inactive: Potency [1] > 11.4 µM | activity change, negative = inhibition [2] 1.24% | activity change, negative = inhibition [3] -30.1% [at 2.29 µM] | activity change, negative = inhibition [4] 6.96% | activity, negative = inhibition [5] 5.4% | Potency [6] > 46 µM | Potency [12] > 9.22 µM | Potency [8] | Potency [9] | activation [10] -9.81%

Cc1ccc([C@@H](O)c2cnc(C)n2Cc2ccccc2)cc1
inactive: Potency [1] > 11.4 µM | activity change, negative = inhibition [2] -7.71% | Potency [3] | activity change, negative = inhibition [4] -10.9% | activity, negative = inhibition [5] -4.84% | Potency [6] > 46 µM | Potency [7] | Potency [8] | Potency [9]
active: Potency [14] 0.631 µM | Potency [11] 1.26 µM
